Molecules are shown by their SMILES. Records with an inconclusive call do not appear. Calls of active or inactive are those of the source. The calls were made as follows: active = hit-call score of the fitted dose curve at least 0.9, where 1 is the maximum; inconclusive = response in the unintended direction; inactive = score below 0.9.

Read-out in this test: Cytochrome P450 2C9 (Homo sapiens) (UniProt P11712)
Put plainly: CLD_CYP2C9_24hr: CellzDirect (CLD) Gene Expression Assay for xenobiotic metabolism (CYP2C9) at 24 hours (AID 2283688). On the procedure: CLD_24hr is a cell-based, multiplexed-readout assay that uses hepatocyte, a human liver primary cell, with measurements taken at 24 hours after chemical dosing in a 96-well plate.CLD_CYP2C9_24hr is one of 16 assay component(s) measured or calculated from the CLD_24hr assay. It is designed to make measurements of mRNA induction, a form of inducible reporter, as detected with chemiluminescence signals by Quantitative Nuclease Protection Assay (qNPA) technology.Data from the assay component CLD_CYP2C9_24hr was analyzed at the endpoint, CLD_CYP2C9_24hr, in the positive analysis fitting direction relative to DMSO as the negative control and baseline of activity. Using a type of inducible reporter, gain-of-signal activity can be used to understand changes in the reporter gene as they relate to the gene CYP2C9. Furthermore, this assay endpoint can be referred to as a primary readout. To generalize the intended target to other relatable targets, this assay endpoint is annotated to the cyp intended target family, where subfamily is xenobiotic metabolism.
Human hepatocyte cultures were treated daily for two consecutive days with fresh dosing solutions containing appropriate concentrations of the 320 ToxCast chemicals (chemical identities were blinded to CellzDirect and other ToxCast collaborators), vehicle control (0.2% DMSO), and positive control inducers as summarized in Table 1. Due to the large number of treatment groups and chemicals examined, the ToxCast chemicals were divided into two groups (spanning two independent cultures of hepatocytes from separate donor preparations (Hu778: ToxCast plates 1 and 2; Hu776: ToxCast plates 3 and 4). Each preparation of human hepatocyte cultures was treated with respective vehicle control, medium only control, set of six positive controls/reference chemicals for the five hepatic receptor pathways, and a subset of eight of the ToxCast chemicals (indoxacarb, pyrithiobac-sodium, norflurazon, cyhalofop-butyl, methomyl, thiram, acetochlor, and propiconazole). These replicate data, coupled with internal replicates designed within the blinded ToxCast chemical library, provided additional data to evaluate interindividual differences between hepatocyte preparations and their potential impact on chemical profiles.Cell morphology and integrity were evaluated using phase-contrast microscopy as an indicator of hepatocyte cell health (Tyson & Green, 1987). Cultures for each treatment group (i.e., media, vehicle [0.2% DMSO], positive control inducers [multiple concentrations], and the ToxCast chemicals [multiple concentrations]) were observed and cell morphology was assessed relative to vehicle control cultures at each harvest time point (0, 6, 24, or 48 h). […] Images were evaluated at the conclusion of the study to assess changes in cell integrity and account for the effects of chemical exposure on uncharacteristic changes in concentration-dependent gene expression profiles. The results from these determinations of apparent cytotoxicity were annotated (yes/no) alongside the corresponding qNPA data for reference.At the conclusion of each treatment period, hepatocyte cultures (96-well) were washed with 1 volume of HBSS, lysed by addition of 25 ul ArrayPlate lysis buffer (HTG, Tucson, AZ), and 70 ul/well of Denaturation Oil, denatured by incubation at 95C for 10 min, and frozen at approximately -70C until analysis by nuclease protection assay (qNPA) (Roberts et al., 2007). For qNPA analysis, cell lysates were thawed at 50C for approximately 30 min, qNPA probes were added, and samples were incubated at 95C for 10 min to begin the detection process by denaturing the target RNA, dissociating the duplexes and secondary structure hybridization. At the conclusion of the hybridization period, S1 nuclease reagent was added to each sample to digest all nonprotected nucleotides at 50C for 60-90 min. […]
Take `Cc1cnc(C2=NC(C)(C(C)C)C(=O)N2)c(C(=O)O)c1` (stereo not given): the call was inactive.

For `O=C1C2CC=CCC2C(=O)N1SC(Cl)(Cl)Cl` (stereo not given), the outcome was inactive.

Turning to `CCOP(=S)(OCC)Oc1nc(Cl)n(C(C)C)n1`, the result was inactive.

In the case of `CCOc1cc(C(C)(C)C)ccc1C1COC(c2c(F)cccc2F)=N1` (stereo not given), the outcome was inactive.

With `COCC(=O)N(c1c(C)cccc1C)C(C)C(=O)OC` (stereo not given), the call was inactive.

Take `CC1(C)C(C(=O)OC(C#N)c2cccc(Oc3ccccc3)c2)C1(C)C` (stereo not given): the molecule was classed as inactive.

On to `N#Cc1c(Cl)cccc1Cl`, for which the call was inactive.

With `Nc1c(Cl)c(F)nc(OCC(=O)O)c1Cl`, the molecule was called inactive.

`CO/N=C(/C1=NOCCO1)c1ccccc1Oc1ncnc(Oc2ccccc2Cl)c1F`: the molecule was called inactive.

For `Nc1c(Cl)c(Cl)nc(C(=O)O)c1Cl`, the outcome was inactive.

On to `CCCC(=NOCC)C1=C(O)CC(CC(C)SCC)CC1=O` (stereo not given), for which the molecule was called inactive.

Regarding `COC(=O)NC(=S)Nc1ccccc1NC(=S)NC(=O)OC`, the outcome was inactive.

Turning to `CC(C)=CC1C(C(=O)OCc2coc(Cc3ccccc3)c2)C1(C)C` (stereo not given), the molecule was classed as inactive.

As for `CC(C)NC(=O)N1CC(=O)N(c2cc(Cl)cc(Cl)c2)C1=O`, the molecule was classed as inactive.

For `COC(=O)c1c(C(F)F)nc(C(F)(F)F)c(C2=NCCS2)c1CC(C)C`, the molecule was classed as inactive.

For `CC(C)(C)C(=O)C(Oc1ccc(Cl)cc1)n1cncn1` (stereo not given), the call was inactive.

As for `O=c1n(Cl)c(=O)n(Cl)c(=O)n1Cl`, the molecule was classed as inactive.

Regarding `COCC(C)N(C(=O)CCl)c1c(C)csc1C` (stereo not given), the molecule was classed as inactive.

As for `CCOc1nc(C(Cl)(Cl)Cl)ns1`, the outcome was inactive.

Regarding `CCOc1nc(F)cc2nc(S(=O)(=O)Nc3c(Cl)cccc3Cl)nn12`, the outcome was inactive.

Consider `C=C(C)CN(CC)c1c([N+](=O)[O-])cc(C(F)(F)F)cc1[N+](=O)[O-]`, for which the result was inactive.

For the molecule `CCCCOCN(C(=O)CCl)c1c(CC)cccc1CC`, the call was inactive.

`CC(C)C1(C)N=C(c2ncccc2C(=O)O)NC1=O` (stereo not given): the outcome was inactive.

Consider `COCc1cnc(C2=NC(C)(C(C)C)C(=O)N2)c(C(=O)O)c1` (stereo not given), for which the result was inactive.

Consider `CC(C)Oc1cccc(NC(=O)c2ccccc2C(F)(F)F)c1`, for which the outcome was inactive.

Take `CCN(CC)C(=O)C(C)Oc1cccc2ccccc12` (stereo not given): the outcome was inactive.

Regarding `CCSC(=O)N1CCCCCC1`, the result was inactive.

In the case of `COc1cc(Cl)c(OC)cc1Cl`, the outcome was inactive.

Regarding `COP(=S)(OC)SCn1nnc2ccccc2c1=O`, the molecule was classed as inactive.

Turning to `CN=C=S`, the molecule was classed as inactive.

As for `OC(c1ccc(Cl)cc1)(c1ccc(Cl)cc1)C(Cl)(Cl)Cl`, the outcome was inactive.

Take `C=CCOC(=O)C(C)(C)OC(=O)c1cc(-n2c(=O)cc(C(F)(F)F)n(C)c2=O)ccc1Cl`: the molecule was called inactive.

`CC1(C)CCC(=Cc2ccc(Cl)cc2)C1(O)Cn1cncn1` (stereo not given): the result was inactive.

As to `Cc1nc(N(C)C)nc(OC(=O)N(C)C)c1C`, the result was inactive.

With `CCNP(=S)(OC)O/C(C)=C/C(=O)OC(C)C` (stereo not given), the molecule was called inactive.

Regarding `CC1(C)C(C=C(Cl)Cl)C1C(=O)OC(C#N)c1cccc(Oc2ccccc2)c1` (stereo not given), the call was inactive.

In the case of `COP(=O)(OC)O/C(C)=C/C(=O)N(C)C`, the molecule was classed as inactive.

Regarding `N#CN=C1SCCN1Cc1ccc(Cl)nc1`, the molecule was called inactive.

As for `COc1cc(OC)nc(NC(=O)NS(=O)(=O)c2ncccc2OCC(F)(F)F)n1`, the molecule was classed as inactive.

Turning to `O=C(O)c1c(Cl)ccc2cc(Cl)cnc12`, the call was inactive.

The values above are taken from PubChem BioAssay (EPA / NIEHS).
